# Reference: ChEMBL document CHEMBL3988442, “University of Dundee, Small-Polar-MMV Screening Library” (2021)
# About 13,000 (27%) of roughly 48,000 compounds showed an effect of 50% or more. The list shows a part of the results.
# System: Wolbachia pipientis
# Test: Anti-Wolbachia Cell-Based Screen
# Assay type: functional
# Set-up: scale not given: in the data most compounds retested in dose-response had high values
# Settings: 5 µM
row,Compound,Percent Effect
1,O=C(C1CC1)N1CC[C@H]2C(=O)N(c3ccsc3)CCO[C@H]2C1,9.146%
2,CCN(Cc1ccc(C#N)cc1F)C(=O)C(C)(C)C,4.691%
3,COCc1noc(-c2nn(-c3ccc(F)c(F)c3)c3c2CCC3)n1,-11.94%
4,CCCn1nc(-c2nc(C3CC3)no2)ccc1=O,-1.199%
5,Cc1n[nH]c(C)c1-c1nccnc1CC1CCCN(C)C1 (configuration not stated),113%
6,CCOC(=O)c1n[nH]cc1CN1CCCC(N(C)Cc2ccccc2)C1 (configuration not stated),-2.39%
7,CN(Cc1nncn1C)c1nccc(C2CCCC2)n1,-0.6799%
8,Cc1ccc(OCC(O)CN(C)CC(=O)NC(C)C)c(C)c1 (configuration not stated),0.9379%
9,O=C1CN(S(=O)(=O)CC(F)(F)F)CC(O)CN1CCCc1ccccc1 (configuration not stated),73.93%
10,Cc1cccn2c(CNC(C)CCc3ccc(O)cc3)cnc12 (configuration not stated),-2.833%
11,CC(=O)c1cccc(CN2CC(Oc3ccccc3C)C2)c1,6.758%
12,Cc1cccc2c1nc(COCC(=O)O)n2-c1ccsc1,2.323%
13,Cn1ncc(N2CCOC(CCNC(=O)CO)C2)cc1=O (configuration not stated),110.6%
14,CO[C@H]1CN(C(=O)c2ccc(-c3cc[nH]n3)cc2)CC[C@H]1N,5.265%
15,COc1ccc(OCc2nc(C(=O)N3CCC(NC(C)=O)C3)co2)cc1 (configuration not stated),5.881%
16,CCS(=O)(=O)N1CCN(c2cc(-n3cnc(C)c3C)nc(C)n2)CC1,9.656%
17,Cc1cc(C(F)(F)F)cc(N2CCC3(CCC(=O)N(CCO)C3)CC2)n1,8.685%
18,O=C(C1CCOC1)N1CCc2ncnc(C3CC3)c2CC1 (configuration not stated),2.623%
19,O=c1nc(SCc2ccc(Cl)cc2)c2c(n1CCO)CCC2,7.751%
20,O=C(Cn1nnn(-c2cccs2)c1=O)NCC1CCOC1 (configuration not stated),8.767%
21,CCCN(C(=O)CN1CCN(CCO)CC1)C1=CCCCC1,10.87%
22,CC(C)CN1CCN(S(=O)(=O)c2cn(C)cn2)Cc2cccnc21.O=C(O)C(F)(F)F.O=C(O)C(F)(F)F,-3.796%

row,Compound,Percent Effect
1,Cc1nn(Cc2ccc(C(=O)NCCCN3CCCC3=O)o2)c(C)c1Cl,113%
2,CNC(=O)c1ccc(NC(=O)NC(C)c2cc(C)oc2C)c(C)c1 (configuration not stated),-1.593%
3,CCc1nc(Cn2cncc(Br)c2=O)no1,3.979%
4,COc1cccc(S(=O)(=O)NC(=O)c2c(C)noc2C(C)C)c1,-5.099%
5,Cc1nc(C)n(C2CCCN(C(=O)c3cnc[nH]3)C2)n1 (configuration not stated),5.274%
6,CNc1cc(C(=O)N(C)Cc2cc(-c3cccs3)n[nH]2)ccn1,11.01%
7,Cc1nccn1C1CCCN(C(=O)c2ccc3c(c2)CCC3)C1 (configuration not stated),108.9%
8,CCC(=O)NC1CCCN(C(=O)Nc2cccc(COC(C)C)c2)C1 (configuration not stated),-15.38%
9,O=C(O)C(F)(F)F.O=C1NCC[C@]12CN(Cc1nccs1)C[C@H]2c1ccccc1,-4.824%
10,CC1CCCN(c2ccccc2OCC(=O)N2CCOCC2)C1 (configuration not stated),-4.736%
11,COc1cc(F)ccc1N(C)Cc1ccncc1,-8.772%
12,Cc1nnc(CN(C)CC(=O)N2CCCC(C)CC2)n1C (configuration not stated),-6.061%
13,CCCS(=O)(=O)N1CCC2(CCCN(c3ncc(F)cn3)C2)C1 (configuration not stated),14.12%
14,CCOCc1nn(CC2CC2)c2c1CN(Cc1cccs1)CC2.O=C(O)C(F)(F)F.O=C(O)C(F)(F)F,105%
15,CC1c2ncc(Cn3cncn3)n2CCN1C(=O)c1cscn1 (configuration not stated),89.1%
16,COCC1CCCN(C(=O)c2cc(Cn3ccc4ccccc43)[nH]n2)C1 (configuration not stated),-4.391%
17,Cc1cc(N)nc(SC2CCN(c3ccccc3)C2=O)n1 (configuration not stated),-22.79%
18,O=C(NCCn1ccnc1)NCc1ccc(N2CCCCCC2)nc1,15.34%
19,O=S(=O)(NC1CC1)c1cccc(Br)c1,-14.81%
20,Cc1ccc(NC(=O)Cc2cnc3n(C)c(=O)[nH]c(=O)n23)cc1,128%
21,CC(Sc1nnc(C2CC2)n1CC(N)=O)c1ccc(F)cc1F (configuration not stated),-10.03%
22,COCCNC(=O)C(C)n1nc(-c2ccco2)cc(N)c1=O (configuration not stated),94.6%

row,Compound,Percent Effect
1,Cc1cc(NCC2(O)CCOCC2)c2ccccc2n1,18.91%
2,O=C(c1cnc(Nc2ccccc2)nc1)N1CCS(=O)(=O)CC1,6.856%
3,Cc1ccccc1CNC(=O)N1C[C@H]2C[C@H](C(=O)N3CCCC3)[C@@H](C1)O2,2.79%
4,O=S(=O)(CCN1CCCCC1Cn1cncn1)c1ccccc1 (configuration not stated),104.1%
5,CCNC(=O)N1CCC(Cc2cccc(C(N)=O)c2)C1 (configuration not stated),4.026%
6,Cc1cc(C)c2nc(CN[C@H]3CCCNC3)cc(O)c2c1,1.45%
7,O=c1[nH]c(NC2CCCC2)nc2nccc(-c3cccs3)c12,-0.1995%
8,N[C@@H]1CC[C@@H]1NC(=O)c1ccccc1OC(F)(F)C(F)F,-9.663%
9,COCc1c(C(=O)N2CCCC(N(C)Cc3ccccc3)C2)noc1C (configuration not stated),2.95%
10,Cc1cc(F)cc(CN2CCCn3nc(CNS(C)(=O)=O)cc3C2)c1,-6.917%
11,CC(C)C(=O)NCc1ccc(N(C)C)cc1,131.8%
12,Cl.c1cc(CNCc2ccnc(N3CCCC3)c2)c2c(c1)OCCO2,3.03%
13,CC(CN1CCOCC1)NC(=O)c1cccc2cn[nH]c12 (configuration not stated),6.229%
14,Cc1ccc(Sc2ccc(N3CCCC(C(=O)O)C3)nn2)cc1 (configuration not stated),-25.21%
15,COCCN(C)S(=O)(=O)c1cc(C)cc(F)c1,-0.1957%
16,O=C1C[C@H]2CC[C@@H](CN1)N2C(=O)Cc1ccsc1,116.9%
17,CC1(C)CCC(C(=O)O)c2ccccc21 (configuration not stated),1.78%
18,O=C(c1cc(-c2ccn(CC3CC3)n2)n2ccccc12)N1CCCO1,-14.88%
19,Cc1ccc(C(=O)NCCC2CN(C3CCCC3)CCO2)c(C)c1 (configuration not stated),105.7%
20,Cc1ncc(C(=O)NC2CCN(CCOc3ccc(Br)cc3)CC2)s1,-10.45%
21,Cc1cccc(C(=O)N2CCCC2)c1NCC(=O)NC1(C#N)CCCC1,-7.992%
22,COCCN1CCc2cc(C(=O)NC(C)C)c(NCC3CC3)nc2CC1.O=C(O)C(F)(F)F.O=C(O)C(F)(F)F,103.7%

row,Compound,Percent Effect
1,CN(C)S(=O)(=O)c1ccc(CSCC(=O)NC(C)(C)C)o1,-7.197%
2,CN(C)C(=O)CN1C(=O)CCC12CCN(Cc1cccs1)CC2.O=C(O)C(F)(F)F,103.6%
3,Cc1occc1C(=O)N1CCOC2(CCCC2)C1,0.5411%
4,CCC(C)N(Cc1cc(C)n[nH]1)Cc1ccccc1Cl (configuration not stated),4.348%
5,Cc1nn(CC(C)C)c(N(C)C)c1CNCCS(C)(=O)=O,-9.669%
6,Cc1nnc(N2CCC(CS(N)(=O)=O)CC2)c(C#N)c1C,-8.566%
7,CCOc1nnc(CNC2CCCN(c3ccc(C)nn3)C2)s1 (configuration not stated),6.809%
8,Cc1n[nH]c(C)c1Sc1ccccc1NC(=O)N1CCOCC(O)C1 (configuration not stated),-4.124%
9,Cc1ccsc1CNC(=O)c1ccc(N2CCNC2=O)cc1,1.647%
10,CC(C)c1cc(C(=O)N2CCN(c3ccc(F)c(Cl)c3)CC2)n(C)n1,-4.845%
11,c1ccc2oc(N3CCCC3Cn3cncn3)nc2c1 (configuration not stated),106.1%
12,COC(=O)NCC(=O)N(C)Cc1csc(C)n1,0.6719%
13,CC(=O)N1CCC(Nc2ccc(Br)cc2C#N)C1 (configuration not stated),-20.23%
14,CN1CC2(CCCN(Cc3ccc(Oc4ccccc4)cc3)C2)OC1=O (configuration not stated),64.08%
15,O=C(NC1CCCCC1)N1CCC(n2cc(-c3ccccn3)nn2)CC1,-3.255%
16,Cc1nc(CN2CCCN(C(=O)C3(C#N)CCCCC3)CC2)cs1,-0.8463%
17,C1CCC(NCC2(N3CCOCC3)CCSC2)C1 (configuration not stated),-110.3%
18,CCn1cc(CN2CCN(Cc3cccc(OC)c3)C(=O)C2)cc1C#N,-7.886%
19,CC(=O)N1CCOC(Cc2cccc(C(F)(F)F)c2)C1 (configuration not stated),-10.28%
20,CC[C@H](C)Nc1ncc(-c2cccc(NC(=O)CNC)c2)cn1,114.1%
21,CN(C1CCc2ccccc2C1)S(C)(=O)=O (configuration not stated),-5.064%
22,CSCC[C@H](NC(C)=O)C(=O)N(C)Cc1ccc(-n2cccn2)cc1,-22.5%

row,Compound,Percent Effect
1,Cc1nc(CN(C)C(=O)CNC(=O)c2ccc(C#N)cc2)cs1,6.778%
2,Fc1ccc(OCCCN2CCCC(Cn3cncn3)C2)cc1 (configuration not stated),107.3%
3,COc1ccc(CN2CC[C@@H]3[C@H]2CCC(=O)N3c2cnn(C)c2)cc1.O=C(O)C(F)(F)F,83.34%
4,N#CC1CCCN(c2ncnc3c2CCN(Cc2ccccc2)CC3)C1 (configuration not stated),115%
5,CC(NCc1ccco1)c1nnc2n1CCCC2 (configuration not stated),-19.1%
6,O=C(C1SCCc2sccc21)N1CCN(CC(F)F)CC1 (configuration not stated),2.68%
7,Cn1cccc1C(CNC(=O)c1ccc(F)cc1F)N1CCCCCC1 (configuration not stated),2.493%
8,Cc1cnc(N2CCCC(O)C2)nc1-c1ccnn1C (configuration not stated),-3.995%
9,CS(=O)(=O)c1nnc(NC(=O)CCc2cc(F)ccc2F)[nH]1,-16.39%
10,CCOCCC(=O)NC1(c2cccc(Br)c2)CC1,2.519%
11,c1cc(-c2n[nH]cc2-c2ccnc(N3CCCC3)n2)ccn1,100.8%
12,Cc1ccc(CN2CCC3(C2)C(=O)N(CC2CC2)c2ccccc23)s1.O=C(O)C(F)(F)F (configuration not stated),106.7%
13,CN(C)CCCNC(=O)c1cc(Cl)ccc1Cl,87.97%
14,O=C(c1cnc(C2CC2)s1)N1CCCCC1Cn1cccn1 (configuration not stated),5.861%
15,O=C(N1CCOCC1)N1C[C@H]2CC[C@@H]1CN(C1Cc3ccccc3C1)C2,12.43%
16,Cc1cccc(CN2Cc3ncn(C)c3C(COCC(=O)N(C)C)C2)n1.O=C(O)C(F)(F)F.O=C(O)C(F)(F)F.O=C(O)C(F)(F)F (configuration not stated),115.6%
17,CCn1cnnc1CCNC(=O)c1ccc(F)c(Br)c1,-6.891%
18,CC(C)CC(NC(=O)CSCC(N)=O)c1cccs1 (configuration not stated),3.191%
19,CCOCCCOC(=O)c1ccc2c(c1)[nH]c(=O)n2C,-4.386%
